“And” between values parts separate entries of the source, which are not always exact repeats. Equal values may be shown once. The panel holds about 83,000 compounds, 20% with a hit somewhere; the sample as a whole holds those more often.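 How to read the values: 0–100, growth inhibition (40 = 60% inhibited); 0, no net growth; -100 to 0, cell death (-40 = 40% of starting cells died; -100 = all dead).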 A number with no mark means an inactive call. The source made the active and inactive calls. Rule for the calls: active = growth percent below 10; inactive = the rest.
Each compound was assayed on MDA-MB-468 breast (assay: NCI-60 one-dose screen, 48 h (100 = growth as untreated, 0 = no growth, -100 = all killed)). Conditions: 10 µM unless noted.

| Structure (SMILES) | growth |
| --- | --- |
| COC(=O)CCSC1=C(C)C(=O)c2ccccc2C1=O | -24.5% (active) |
| COc1cc(/C=N\NC(=O)c2ccc3nc(-c4ccc(Br)cc4)[nH]c3c2)cc(OC)c1OC | 37.2% |
| O=C(CNc1nnc(-c2ccc(Cl)cc2)o1)Nc1ccc(-c2nc3ccccc3s2)cc1 | -10.2% (active) |
| COc1ccc(C/C(C)=C(\c2ccc(O)cc2)c2ccc(OCCCN(C)C)cc2)cc1 | 86.8% |
| Cn1c(=O)c2c(nc(Br)n2CC(=O)Nc2ccc(F)cc2)n(C)c1=O | 109% |
| NCCN1CCN(c2nc(-c3ccccc3)nc3nc(-c4ccccc4)oc23)CC1 | -33.6% (active) |
| CCCCNNC(=O)c1ccc(-c2cccc(F)c2F)cc1 | -4.26% (active) |
| O=C1C=Cc2ncccc2C1=O | 64.5% |
| c1csc(-c2nc(-c3cc4ccccc4c(N4CCOCC4)n3)cs2)c1 | 5.77% (active) |
| O=C(OCc1nc2nc(Cl)nc(N3CCOCC3)c2[nH]1)n1ccnc1 | -26.9% (active) |
| Nc1ncnc2c1c(-c1ccc(Oc3ccccc3)cc1)nn2C[C@H]1SSC[C@@H]1O | -26.7% (active) |
| COc1cc(/C=C/C(=O)c2ccc(Nc3nc(Nc4ccccc4)nc(Nc4ccc(Cl)cc4)n3)cc2)cc(OC)c1OC | 76.3% |
| COc1cc(OC)cc(C2=C3CC[C@@H]4[C@H](CC[C@]5(C)C(=O)CC[C@@H]45)C3=CC3C(O)c4cccnc4N4C(=O)COC234)c1 (stereo not given in full) | 105% |
| Fc1cc2c(cc1Cl)N(c1ncnc3ccc(-c4cnc5[nH]ncc5c4)cc13)CC2 | 49.5% |
| S=c1[nH]ccn1-c1ccccc1Cl | 103% |
| COc1ccc(S(=O)(=O)NCCCNc2cc(-c3c(-c4cccc(OC)c4)nc4sccn34)ccn2)cc1 | 11.3% |
| CCNC(=O)c1[nH]cc(-c2ccc(OC)cc2)c1-c1cc(OC)cc(OC)c1 | 76.2% |
| COC(=O)c1c2c(c(C)[n+]([O-])c1C)C(=O)C=C(NCc1ccc(Br)cc1)C2=O | -60.1% (active) |
| Cn1cc(-c2csc(-c3c[nH]c4ccc(F)cc34)n2)c2ccnc(Cl)c21 | 15% |
| O=C(Nc1ccc(F)cc1)c1cc([N+](=O)[O-])ccc1O | 56.3% |

| Structure (SMILES) | growth |
| --- | --- |
| O=C(Cn1c2c(c3ccccc31)CCCC2)Nc1ccc(-c2nc3ccccc3s2)cc1 | -19.5% (active) |
| c1ccc(Nc2ccc(Nc3nc(-c4ccccc4)nc4ccccc34)cc2)cc1 | 82.3% |
| CC1CCC(C(=O)O)N1 (stereo not given) | 106% |
| N[C@@H]1CCN(C(=O)c2cc3cc(Cl)c(F)c(F)c3[nH]2)C1 | 81.6% |
| Cc1ccc(-c2nc(N3CCN(CC(=O)Nc4ccc(Cl)c(C(F)(F)F)c4)CC3)c3ccccc3n2)cc1 | 93.9% |
| CCC(NC(c1cc2cccc3ccc4cccc1c4c32)c1nnnn1C(C)(C)C)C1CCCCC1 (stereo not given) | 7.35% (active) |
| CC1=NC(c2ccc(Cl)cc2)C2=C(N1)/C(=C/c1ccc(Cl)cc1)CCC2 (stereo not given) | 75.8% |
| COc1ccc(-n2c(=O)sc3c(Cl)nc(C)nc32)c(OC)c1 | 57.8% |
| CC(C(=O)n1cc(-c2ccccc2)c(-c2ccccc2)c1)c1ccccc1 (stereo not given) | 104% |
| C[C@@H]1N=C(c2ccc(Cl)cc2Cl)Nc2nc3ccccn3c2C1=O | 53.9% |
| CNC(=O)c1cc(Oc2ccc3nc(NC(=O)Nc4cc(C(F)(F)F)cc(C(F)(F)F)c4)sc3c2)ccn1 | -31.1% (active) |
| O=C(c1ccc(O)c(Br)c1)c1ccc(O)c(Br)c1 | 106% |
| O=C1C=CC2(NN=C(c3ccccc3)N2c2cccc(Cl)c2)c2cccc(O)c21 (stereo not given) | 76.1% |
| CSc1nc(-c2ccc(F)cc2)c(C#N)c(N2CCOCC2)n1 | 87.3% |
| N#CC1c2ccccc2C=CN1C(=O)c1ccccc1 (stereo not given) | 108% and 96.5% |
| CCN1C2CCC1/C(=C\c1ccc(F)cc1)C(=O)/C2=C/c1ccc(F)cc1 | 11.1% |
| Cc1ccc(C(CC(=O)O)c2c(C)[nH][nH]c2=O)cc1 (stereo not given) | 101% |
| Cc1cc(N2CCCC2)nc(NC2CCCC(Nc3ccnc4cc(Cl)ccc34)C2)n1 (stereo not given) | -56.1% (active) |
| Nc1nc(SN=Nc2ccc(S(N)(=O)=O)cc2)c2[nH]cnc2n1 | -9.35% (active) |
| COc1ccc2[nH]cc(C3(c4c[nH]c5ccc(OC)cc45)C(=O)Nc4ccc(Cl)cc43)c2c1 | 97.7% |
